# Reference: PubChem BioAssay (NCI)
# “And” between values parts separate entries of the source, which are not always exact repeats. Equal entries are not always repeated. The panel holds about 83,000 compounds, 20% with a hit somewhere; the sample as a whole holds those more often.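 Plates (96-well) were seeded with cells, treated with compound at one concentration, and incubated for 48 hours before percent growth was determined.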 The source made the active and inactive calls.
# Test system: TK-10 renal
# Test: NCI-60 one-dose screen, 48 h (100 = growth as untreated, 0 = no growth, -100 = all killed)
# Conditions: 1 µM
# Procedure: Growth inhibition of the TK-10 human tumor cell line is measured as a screen for anti-cancer activity. Cells are grown in 96 well plates and exposed to the test compound for 48 hours. Compounds are tested at a single concentration, which is 10^-5 M for most compounds. The reported endpoint is percent growth (GI% or GIPRCNT), where numbers from 0 - 100% represent growth inhibition, and numbers from -100% - 0 represent cell death. For example, a value of 40 represents 60% growth inhibition. A value of 0 means no net growth occurred over the course of the experiment. A value of -40 indicates 40% of cells at the beginning of the experiment died by the end of the experiment. A value of -100 means all cells are dead at the end of the experiment.
# NCI-60 Human Tumor Cell Lines Screen was performed using the standard one-dose NCI protocol, which is described in more detail at https://dtp.cancer.gov/discovery_development/nci-60/default.htm.
# Compounds with GIPRCNT values below 10 were considered active. Activity score was based on GIPRCNT using the following formula: […]
# Score is 0 for GIPRCNT values of 100 or above, 50 for GIPRCNT values of 0, and 100 for GIPRCNT values of -100.
row,Structure (SMILES),growth
1,CC/C(=C(\c1ccc(O)cc1)c1ccc(OCCNC)cc1)c1ccccc1,91.2% (inactive)
2,CC/C(=C(/c1ccc(O)cc1)c1ccc(OCCN(C)C(=O)COCCOCCNC(=O)Cc2ccc3c(c2)CN([C@@H]2CCC(=O)NC2=O)C3=O)cc1)c1ccccc1,101% (inactive)
3,CC/C(=C(/c1ccc(O)cc1)c1ccc(OCCN(C)C(=O)CCOCCNC(=O)Cc2ccc3c(c2)CN([C@@H]2CCC(=O)NC2=O)C3=O)cc1)c1ccccc1,94% (inactive)

# Same assay, conditions: 10 µM
row,Structure (SMILES),growth
1,CC/C(=C(\c1ccc(O)cc1)c1ccc(OCCNC)cc1)c1ccccc1,94.5% (inactive)
2,CC/C(=C(/c1ccc(O)cc1)c1ccc(OCCN(C)C(=O)COCCOCCNC(=O)Cc2ccc3c(c2)CN([C@@H]2CCC(=O)NC2=O)C3=O)cc1)c1ccccc1,89.2% (inactive)
3,CC/C(=C(/c1ccc(O)cc1)c1ccc(OCCN(C)C(=O)CCOCCNC(=O)Cc2ccc3c(c2)CN([C@@H]2CCC(=O)NC2=O)C3=O)cc1)c1ccccc1,93.5% (inactive)

# Same assay, conditions: 10 µM unless noted
row,Structure (SMILES),growth
1,CCOc1ccc2[nH]c(=O)c(C(c3nnnn3CC3CCCO3)N3CCN(Cc4ccccc4)CC3)cc2c1 (stereo not given),114% (inactive)
2,O=C(N/N=C/c1ccc(Cl)o1)c1[nH]c2ccc(Br)cc2c1-c1ccccc1,-11.7% (active)
3,COc1ccc(-c2nc3ccc(-c4nnc(SCc5ccccc5)o4)cc3[nH]2)cc1OC,23% (inactive)
4,COc1ccc(-c2nnc3c(/C=C/c4ccc(Br)cc4)nc4ccccc4n23)cc1,99.4% (inactive)
5,CN1CCN(C(=O)Oc2cc3c(c4ccccc24)[C@H](CCl)CN3C(=O)c2cc3cc(OCCCN4CCC4)ccc3[nH]2)[C@@H]2CSSC[C@H]21,11.7% (inactive)
6,COc1cc(/C=C/C(=O)c2cnn(-c3cc(=O)[nH]c4ccc(Br)cc34)c2C)cc(OC)c1OC,1.77% (active)
7,CC[C@]12C=CCN3CC[C@]4(C(=C(C(=O)OC)C1)Nc1cc(OC)c([C@@H]5[C@H]6O[C@H]6[C@@]6(CC)CC(C(=O)OC)=C7Nc8cc(O)ccc8[C@@]78CCN5[C@@H]68)cc14)[C@@H]32,25.6% (inactive)
8,Cc1ccccc1Nc1nnc(-c2c[nH]c3ccccc23)o1,60.2% (inactive)
9,CCC1(OC(=O)c2ccccc2SSCCOC(=O)CCCCC2SCC3NC(=O)NC32)C(=O)OCc2c1cc1n(c2=O)Cc2cc3ccccc3nc2-1 (stereo not given),94.8% (inactive)
10,Cc1cc(N=C(N)c2ccccc2)ccc1OCCCCCCCCn1ccnc1,32.9% (inactive)
11,O=C(OCCOCCO)N(c1cccc(Br)c1)c1nc(SCCN2CCOCC2)nc2c1cnn2CC(Cl)c1ccc(Br)cc1 (stereo not given),40.5% (inactive)
12,COc1ccc2ccccc2c1/C=C1\SC(=Nc2ccc(O)cc2)NC1=O,36.9% (inactive)
13,Nc1ccc(-c2ccc3ncnc(N4CCc5cc(F)c(Cl)cc54)c3c2)cn1,-7.15% (active)
14,O=C(Nc1ccc(S(=O)(=O)N2CCCCC2)cc1)C(Cl)Cl,103% (inactive)
15,O=C(c1ccc(Cl)cc1)C1[C@H](c2ccccc2Cl)[C@@H](c2ccccc2)NC12C(=O)Nc1ccc(Br)cc12 (stereo not given in full),-2.31% (active)
16,NC1(c2ccc(-c3ccc4ncnc(NCc5ccccc5)c4c3)cn2)COC1,108% (inactive)
17,O=C(Nc1ccc(Cl)c(C(F)(F)F)c1)N1CCN(c2cc(-c3cn(-c4ccccc4)nc3-c3cccc(O)c3)ccn2)CC1,8.9% (active)

row,Structure (SMILES),growth
1,c1n[nH]cc1-c1nc2ccc3cn[nH]c3c2c2c1CCCC2,104% (inactive)
2,CC1=C(C)C(=O)C(N2CCSCC2)=CC1=O,130% (inactive)
3,N#Cc1c(-c2ccc(F)cc2)nc(SCc2ccccc2)nc1N1CCNCC1,-88.3% (active)
4,O=c1ccc(Cn2c(C(F)(F)F)cc3c(Cl)ncnc32)c[nH]1,111% (inactive)
5,COc1ccc2[nH]c(O)c(N=Nc3nc(-c4ccc(C#N)cc4)cs3)c2c1,55.3% (inactive)
6,CCCCNC(=S)Nc1ccc(OCc2nc3ccc(Cl)cc3[nH]2)cc1,36.6% (inactive)
7,O=C(CSc1nc2ccccc2c(=O)[nH]1)NNC(=O)c1ccccc1Cl,105% (inactive)
8,O=C1Nc2cc(-c3ccc(NS(=O)(=O)c4ccc(-c5ccccc5)cc4)cc3)ccc2/C1=C/c1ccc[nH]1,49% (inactive)
9,O=C(CSc1nc2c(c(=O)[nH]1)CCCC2)Nc1ccccc1C(=O)O,106% (inactive)
10,COc1cc(C=O)ccc1Oc1nc(Nc2ccc(F)cc2)nc(N(C)C)n1,84.2% (inactive) and 86.8% (inactive)
11,O=C1Nc2cc(-c3ccc(NS(=O)(=O)c4ccc(F)c(Cl)c4)cc3)ccc2/C1=C/c1ccc[nH]1,54.5% (inactive)
12,CCCSc1nnc(-c2c(C)nc3sccn23)o1,113% (inactive)
13,COC(=O)c1c(C(=O)OC)c2ccc3c4ccccc4ccc3n2c1C(=O)C(C)Br (stereo not given),58.1% (inactive)
14,COC(=O)c1c(C(=O)OC)c2c3ccccc3c3ccccc3n2c1C(=O)C(F)(F)F,113% (inactive)
15,C=CCSc1nnc(-c2ccc(-c3nc4ccc(Cl)cc4[nH]3)cc2)o1,90.3% (inactive)
16,CCOc1ccccc1[C@H]1C(C(=O)c2ccc(Cl)cc2)C2(N[C@@H]1c1ccccc1)C(=O)Nc1ccc(Br)cc12 (stereo not given in full),27% (inactive)
17,FC(F)(F)c1cc2c(Cl)ncnc2n1CCN1CCOCC1,102% (inactive)
